The panel holds about 83,000 compounds, 20% with a hit somewhere; the sample as a whole holds those more often.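 Growth was measured after 48 h exposure to one concentration of compound in 96-well plates. Values under 10 count as active.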 The source made the active and inactive calls.
tested on: HCT-15 colon; assay: NCI-60 one-dose screen, 48 h (100 = growth as untreated, 0 = no growth, -100 = all killed); conditions: 10 µM unless noted
Protocol: Growth inhibition of the HCT-15 human tumor cell line is measured as a screen for anti-cancer activity. Cells are grown in 96 well plates and exposed to the test compound for 48 hours. Compounds are tested at a single concentration, which is 10^-5 M for most compounds. The reported endpoint is percent growth (GI% or GIPRCNT), where numbers from 0 - 100% represent growth inhibition, and numbers from -100% - 0 represent cell death. For example, a value of 40 represents 60% growth inhibition. A value of 0 means no net growth occurred over the course of the experiment. A value of -40 indicates 40% of cells at the beginning of the experiment died by the end of the experiment. A value of -100 means all cells are dead at the end of the experiment.
NCI-60 Human Tumor Cell Lines Screen was performed using the standard one-dose NCI protocol, which is described in more detail at https://dtp.cancer.gov/discovery_development/nci-60/default.htm.
Compounds with GIPRCNT values below 10 were considered active. Activity score was based on GIPRCNT using the following formula: […]
Score is 0 for GIPRCNT values of 100 or above, 50 for GIPRCNT values of 0, and 100 for GIPRCNT values of -100.

SMILES	growth
COc1ccc(-c2nnc(SCC(=O)NC3=NN=C(c4ccccc4)CS3)o2)cc1	106% (inactive)
CCCCCCCCCCCCCCCCCC1=NCCN1C(=O)OCCO	-8.42% (active)
CN1CCC(=C2c3ccccc3C=Cc3ccccc32)CC1	73.7% (inactive)
CNC(=O)c1cc(Oc2ccc3nc(NC(=O)Nc4cc(C(F)(F)F)cc(C(F)(F)F)c4)sc3c2)ccn1	-4.69% (active)
O=c1cc(-c2ccc(OCc3ccccc3)cc2)oc2c(I)c(OCc3ccccc3)cc(OCc3ccccc3)c12	104% (inactive)
N=C(N)c1ccc(-c2ccc(-c3ccc(Cl)c(Cl)c3)o2)cc1	-55.7% (active)
CN(C)CCCCNc1ccc(NCCCCN(C)C)c2c1C(=O)c1c(O)ccc(O)c1C2=O	-66.4% (active)
COc1ccc(/C=N/NC(=O)Cn2c(-c3ccc(S(C)(=O)=O)cc3)nc3cc(Cl)ccc32)cc1	17.5% (inactive)
OC(c1cccc(OCc2ccccc2)c1)c1nnc(-c2ccccc2)o1 (stereo not given)	90% (inactive)
Nc1nc(I)c2ncn(C3OC(CO)C(O)C3O)c2n1 (stereo not given)	104% (inactive)
N#Cc1c(N)n2c(nc1=Nc1ccc([N+](=O)[O-])cc1)sc1cc(Cl)ccc12	95.9% (inactive)
CC(=O)Nc1cccc(C2=CC(c3ccc(C)cc3)n3ncnc3N2)c1 (stereo not given)	99.3% (inactive)
COc1ccc(/C(C)=C(\c2ccc(Cl)cc2)c2ccc(OCCN3CCCCC3)cc2)cc1F	0.563% (active)
CN1C[C@@H](c2ccc(Cl)cc2)[C@]2(NC(=S)N(c3ccccc3)C2=O)[C@@]12C(=O)NC1C=CC(Br)=C[C@H]12 (stereo not given in full)	73.5% (inactive)
COc1ccc(-c2cc(-c3cc(OC)ccc3OC)[nH]c(=O)c2C#N)cc1	62.8% (inactive)
COc1cc2oc(-c3cccc(C(=O)Nc4ccc(C#N)cc4)c3)cc(=O)c2c(O)c1OC	75% (inactive)
CC(C)N(CCOC(=O)Nc1ccccc1Cl)C(C)C	108% (inactive)
O=S(=O)(Nc1ccsc1-c1nc(-c2ccccc2)no1)c1cc(Cl)cc(Cl)c1	91.9% (inactive)
Cc1cc(-c2ccccc2)cc(SC#N)[n+]1[O-]	24.7% (inactive)
CCN(CC)CCOC(=O)Nc1ccccc1Cl	102% (inactive)

SMILES	growth
Cc1cc(-c2ccc(N(C)C)cc2)c2sc(=O)[nH]c2n1	29.4% (inactive)
COc1ccc(-c2cc(-c3ccc(Nc4nc(Nc5ccccc5)nc(Nc5ccc(Cl)cc5)n4)cc3)nc(N)c2C#N)cc1	-33.6% (active)
CCOc1ccc2nc(-c3cccc(OCC(=O)NC(C)C)c3)nc(Nc3ccc(-c4cn[nH]c4)cc3)c2c1	30.8% (inactive)
c1ccc([P+](CCCc2n(Cc3ccc4ccccc4c3)c3ccccc3[n+]2Cc2ccc3ccccc3c2)(c2ccccc2)c2ccccc2)cc1	85.5% (inactive)
CCCCCCCCN(CCCCCCCC)C(=N)c1ccnc2ccccc12	-88.2% (active)
CN(C)c1ccc(/C=C2\C=C(c3ccccc3)N(CCc3ccccc3)C2=O)cc1	83.2% (inactive)
COc1cccc(/C=C2\COc3ccc(O)cc3C2=O)c1OC	45.4% (inactive)
C[N+](C)(C)CCOC(OCC[N+](C)(C)C)(c1ccccc1)c1ccccc1	104% (inactive)
C=C(CNCCc1ccc(O)cc1)[C@@H]1CC[C@]2(COC3CCCCO3)CC[C@]3(C)[C@H](CC[C@@H]4[C@@]5(C)CCC(NCCO)C(C)(C)[C@@H]5CC[C@]43C)[C@@H]12 (stereo not given in full)	-93.5% (active)
COc1ccc(C(=O)/C=C/c2cc3c(c(OC)c2)OCC(=O)N3)cc1	33.4% (inactive)
CN1C[C@@H](c2ccc(Cl)cc2)[C@]2(NC(=S)N(c3ccc(F)c(Cl)c3)C2=O)[C@@]12C(=O)NC1C=CC(Cl)=C[C@H]12 (stereo not given in full)	48.5% (inactive)
CCCCN(CCCC)CCCn1c(=O)c2sc3ncccc3c2n2nnc(-c3ccccc3)c12	99.8% (inactive)
Cc1nc(Nc2ccc(NC(=S)Nc3ccccc3)cc2)c2ccccc2n1	101% (inactive)
CCCCCCCSc1ccc(C(=O)O)cc1	111% (inactive)
NS(=O)(=O)c1cn(-c2ncnc3nc[nH]c23)ccc1=O	94% (inactive)
N#Cc1c(NC(=O)c2ccccc2I)sc2c1CCCC2	21.5% (inactive)
CCOC(=O)c1ccc(-c2ccc3cc(OC)ccc3c2)nc1C	99.2% (inactive)
Cc1cc(N(CCCNc2ccnc3cc(Cl)ccc23)Cc2ccccn2)nc(N2CCCC2)n1	48.3% (inactive)
O=C1/C(=C/c2ccc([N+](=O)[O-])cc2)COc2ccc(O)c(O)c21	-45.9% (active)
CC(C)(C)OC(=O)N1Cc2cc3ccccc3nc2C1CO (stereo not given)	118% (inactive)

— PubChem BioAssay (NCI)
